Consider eight compounds from article PMC5540273 (PLoS ONE, 2017).

Where two headings read alike, the source gives them in different places.

One assay has as its system SRPK1. As to conditions: concentration: 1 μM, replicates: in singlicate; n = 1.
The subject of another assay is SRPK2. As to conditions: concentration: 1 μM, replicates: in singlicate; n = 1.
The next assay has as its system SRPK3. As to conditions: concentration: 1 μM, replicates: in singlicate; n = 1.
The test system of another assay is STK16. As to conditions: concentration: 1 μM, replicates: in singlicate; n = 1.
Another assay has as its system STK33. As to conditions: concentration: 1 μM, replicates: in singlicate; n = 1.
In the next assay the test system is STK35. As to conditions: concentration: 1 μM, replicates: in singlicate; n = 1.
The next assay relates to STK36. As to conditions: concentration: 1 μM, replicates: in singlicate; n = 1.
A further assay has as its system STK39. As to conditions: concentration: 1 μM, replicates: in singlicate; n = 1.
In the next assay the test system is SYK. As to conditions: concentration: 1 μM, replicates: in singlicate; n = 1.
Another assay deals with SgK110. As to conditions: concentration: 1 μM, replicates: in singlicate; n = 1.
The subject of a further assay is T1, TAK1.
T1 construct: gene MAP3K7
As to conditions: concentration: 1 μM, replicates: in singlicate; n = 1.

The subject of the next assay is TAOK1. As to conditions: concentration: 1 μM, replicates: in singlicate; n = 1.
The next assay concerns TAOK2. As to conditions: concentration: 1 μM, replicates: in singlicate; n = 1.
The next assay has as its system TAOK3. As to conditions: concentration: 1 μM, replicates: in singlicate; n = 1.
For a further assay, the system named is TBK1. As to conditions: concentration: 1 μM, replicates: in singlicate; n = 1.
The test system of a further assay is TEC. As to conditions: concentration: 1 μM, replicates: in singlicate; n = 1.
In the next assay the test system is TESK1. As to conditions: concentration: 1 μM, replicates: in singlicate; n = 1.
A further assay relates to TGFBR1. As to conditions: n = 1.
The next assay deals with TGFBR2. As to conditions: concentration: 1 μM, replicates: in singlicate; n = 1.
For the next assay, the system named is TIE1. As to conditions: concentration: 1 μM, replicates: in singlicate; n = 1.
[1] abbreviates: concentration: 1 μM, replicates: in singlicate.
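Note: KINOMEscan kinase panel screen.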

As to `O=C(Nc1n[nH]c2nc(-c3ccccc3)c(Br)cc12)C1CC1` [SB-708998], the “%Inh” value was 36% in the assay with SRPK1; 0% in the assay with SRPK2; 17% in the assay with SRPK3; 0% in the assay on STK16; 14% in the assay on STK33; 0% in the assay on STK35. In addition, the “%Inh” value in the assay with STK36 is 38%; in the assay on STK39 it was 4%; in the assay with SYK, 13%; with SgK110 it was 13%; in the assay on TAK1 it was 0%; in the assay with TAOK1 it was 9%. In addition, the “%Inh” value in the assay with TAOK2 is on record as 0%; in the assay on TAOK3, 16%; in the assay on TBK1 it was 4%; with TEC, 0%; in the assay on TESK1 it was 7%; with TGFBR1 (setting [1]) it was 0%. In addition, the “%Inh” value with TGFBR2 was found to be 6%; in the assay on TIE1 it was 14%.
`Cc1nn2c(=O)cc(N3CCOCC3)nc2n1Cc1cccc(Cl)c1Cl` [GSK2342769]: the “%Inh” value in the assay with SRPK1 was found to be 19%; in the assay with SRPK2, 0%; with SRPK3, 0%; in the assay with STK16 it was 0%; in the assay with STK33, 0%; in the assay with STK35 it was 0%. For the same compound, the “%Inh” value is 0% in the assay with STK36; 10% in the assay on STK39; 8% in the assay on SYK; 0% in the assay on SgK110; 0% with TAK1; 0% in the assay with TAOK1. Further, the “%Inh” value with TAOK2 turned out to be 0%; in the assay on TAOK3 it was 0%; with TBK1, 11%; with TEC, 0%; with TESK1, 10%; with TGFBR1 (setting [1]), 0%. Moreover, the “%Inh” value in the assay with TGFBR2 came out at 44%; with TIE1, 12%.
Take `Cc1cc(Nc2nc(-c3cccc(C)n3)nc3ccccc23)ccn1` [GW872411]: the “%Inh” value was 0% in the assay with SRPK1; 0% with SRPK2; 13% in the assay on SRPK3; 0% in the assay on STK16; 0% in the assay on STK33; 3% in the assay with STK35. The “%Inh” value with STK36, in the assay on STK39, with SYK, in the assay on SgK110, in the assay on TAK1 and with TAOK1 was 0% in each case. The “%Inh” value in the assay on TAOK2 was determined as 29%; with TAOK3 it was 0%; in the assay on TBK1, 0%; in the assay on TEC it was 1%; in the assay on TESK1, 0%; with TGFBR1 (1 µM), 83%. In addition, the “%Inh” value in the assay on TGFBR2 and in the assay on TIE1 was 0% each time.
Regarding `Cc1ccc(Oc2ccc(Nc3ncnc4cc[nH]c34)cc2C)cn1`, the “%Inh” value worked out at 0% in the assay with SRPK1; 0% in the assay with SRPK2; 0% in the assay with SRPK3; 27% in the assay with STK16; 0% in the assay on STK33; 0% in the assay with STK35. Moreover, the “%Inh” value with STK36 came out at 13%; in the assay with STK39 it was 15%; in the assay on SYK it was 11%; with SgK110 it was 0%; with TAK1, 30%; in the assay on TAOK1, 0%. Also, the “%Inh” value was 0% with TAOK2; 0% in the assay on TAOK3; 30% in the assay with TBK1; 6% with TEC; 13% in the assay on TESK1; 2% with TGFBR1 (setting [1]). In addition, the “%Inh” value with TGFBR2 and in the assay with TIE1 was 0% in each case.
With `CCC(=O)c1c(-c2ccccc2)c2cc(Cl)ccc2c(=O)n1Cc1cc(S(C)(=O)=O)n(CCC(C)(C)O)n1`, the “%Inh” value in the assay with SRPK1 was 3%; with SRPK2, 53%; in the assay on SRPK3, 11%; in the assay on STK16, 1%; in the assay with STK33 it was 8%; with STK35, 15%. Besides, the “%Inh” value is listed as 11% in the assay on STK36; 0% in the assay with STK39; 25% with SYK; 9% in the assay with SgK110; 31% in the assay with TAK1; 9% in the assay with TAOK1. Further, the “%Inh” value came to 0% in the assay with TAOK2; 0% in the assay with TAOK3; 20% with TBK1; 6% in the assay on TEC; 21% in the assay on TESK1; 6% in the assay with TGFBR1 (setting [1]). Also, the “%Inh” value was found to be 19% in the assay with TGFBR2 and 16% in the assay with TIE1.
`Nc1nc(-c2ccccc2F)c(-c2ccnc3ccccc23)s1` [GW560459]: the “%Inh” value in the assay on SRPK1 worked out at 25%; in the assay on SRPK2 it was 0%; in the assay with SRPK3, 0%; in the assay on STK16 it was 7%; in the assay with STK33, 0%; with STK35, 0%. The “%Inh” value in the assay on STK36 came to 0%; in the assay on STK39, 1%; in the assay with SYK, 32%; in the assay on SgK110 it was 0%; in the assay on TAK1 it was 0%; with TAOK1, 0%. Also, the “%Inh” value in the assay with TAOK2 amounted to 0%; with TAOK3, 0%; in the assay with TBK1, 20%; with TEC it was 0%; in the assay with TESK1, 12%; in the assay with TGFBR1 (setting [1]) it was 16%. The “%Inh” value with TGFBR2 and in the assay with TIE1 was 0% each time.
Take `CN(C)c1cc(-c2ccc3c(N)n[nH]c3c2)nc(N)n1` [GSK2219329]: the “%Inh” value in the assay with SRPK1, with SRPK2, in the assay with SRPK3, in the assay on STK16, with STK33 and in the assay with STK35 was 0% throughout. Moreover, the “%Inh” value was determined as 0% with STK36; 0% in the assay on STK39; 17% in the assay on SYK; 0% in the assay on SgK110; 0% in the assay with TAK1; 0% with TAOK1. The “%Inh” value is recorded as 0% with TAOK2; 0% in the assay with TAOK3; 9% in the assay on TBK1; 1% with TEC; 76% in the assay on TESK1; 0% with TGFBR2. For the same compound, the “%Inh” value in the assay on TIE1 is given as 0%.
As to `FC(F)(F)c1ccc(-c2ncn(CCCN3CCOCC3)c2-c2ccncc2)cc1` [SB-217780], the “%Inh” value in the assay on SRPK1 was 0%; in the assay on SRPK2, 6%; in the assay with SRPK3 it was 6%; in the assay on STK16 it was 9%; in the assay on STK33, 0%; in the assay on STK35 it was 0%. In addition, the “%Inh” value in the assay on STK36 is recorded as 10%; in the assay with STK39, 19%; in the assay with SYK, 0%; with SgK110, 0%; in the assay with TAK1, 24%; with TAOK1, 0%. The “%Inh” value was found to be 0% in the assay on TAOK2; 0% in the assay with TAOK3; 3% with TBK1; 3% in the assay with TEC; 12% with TESK1; 2% in the assay with TGFBR1 (setting [1]). In addition, the “%Inh” value with TGFBR2 amounted to 0%; in the assay on TIE1, 15%.
